Each structure is given as a SMILES string. Values joined by “and” are separate entries in the source; they are usually repeats but may differ in a detail not shown here. Equal entries are not always repeated. Records with an inconclusive call do not appear. Some structures have more than one record in an assay (separate samples or runs), and their calls can disagree. Active and inactive are the calls of the source. Calls follow the shape of the dose curve; as a rule, active = well fitted inhibition curve with a large enough effect; inconclusive = small, poorly fitted or top-dose-only effect; inactive = flat fitted curve, though single readings scatter.
% is scaled to controls: 0 for no effect and ±100 for the full control effect; potency is read from the fitted curve at half-maximal effect.

This test is described as follows: Primary qHTS for inhibitors of nuclear receptor binding SET domain protein 2 (NSD2) in an isogenic RCH-ACV NSD2 p.E1099K mutant (9B) (AID 1645876). Also: nearly all actives have a fitted effect of over 70% in size. The note with it: RCH-ACV (leukaemia line) NSD2 E1099K (9B) viability, CellTiter-Glo, 72 h; series mostly up to 44.9 µM; activity change, negative = viability loss: at the top concentration.
Consider `O=C1[C@H](Cc2ccc(O)cc2)N2C(=O)CCN(C(=O)NCc3ccccc3)[C@H]2CN1Cc1cccc2ccccc12`, for which the Potency is 3.72 µM (active). On to `NC(=O)C1CCCc2c1[nH]c1ccc(Cl)cc21` (stereo not given), for which the “activity change, negative = viability loss” value was -18.2% (inactive). Same read-out and setting: as for `O=C1CCCC2=C1C(c1[nH]ncc1Cl)N=C(Nc1nc3ccccc3o1)N2` (stereo not given), the figure is -8.93% (inactive). Regarding `CC(C)(Sc1ccc(CCN(CCCCC2CCCCC2)C(=O)NC2CCCCC2)cc1)C(=O)O`, the “activity change, negative = viability loss” value is -2.74% (inactive). On to `CO[C@@H]1[C@H](N(C)C(=O)c2ccccc2)C[C@H]2O[C@]1(C)n1c3ccccc3c3c4c(c5c6ccccc6n2c5c31)C(=O)NC4`, for which the Potency is 1.3 µM (active) and 1.05 µM (active).

On to `COc1ccc(-c2ccc3c(N4CCOCC4)nc(N4C[C@@H](C)O[C@@H](C)C4)nc3n2)cc1CO`, for which the Potency is 0.662 µM (active). On to `CS(=O)(=O)c1ccc(C(=O)Nc2ccc(Cl)c(-c3ccccn3)c2)c(Cl)c1`, for which the “activity change, negative = viability loss” value was -15.8% (inactive). Same read-out and setting: as for `Cc1cc(SCc2sc(-c3ccc(C(F)(F)F)cc3)nc2C)ccc1OCC(=O)O`, the figure is -26.7% (inactive). Consider `Oc1cccc(-c2nc(N3CCOCC3)c3oc4ncccc4c3n2)c1`, for which the Potency is 0.118 µM (active). With `CCCS(=O)(=O)Nc1ccc(F)c(C(=O)c2c[nH]c3ncc(-c4ccc(Cl)cc4)cc23)c1F`, the Potency is 18.4 µM (active) and inactive. Turning to `CCCn1c(=O)c2[nH]c(C34CC5CC3C[C@@H](C5)C4)nc2n(CCC)c1=O`, the “activity change, negative = viability loss” value was -6.19% (inactive). Take `CC1(C)CNc2cc(NC(=O)c3cccnc3NCc3ccncc3)ccc21`: the Potency entry is “inactive”. The same measure, in the same setting: the figure for `CCC(C)(C)C(=O)O[C@H]1C[C@@H](C)C=C2C=C[C@H](C)[C@H](CC[C@@H]3C[C@@H](O)CC(=O)O3)[C@H]21` is 8.33 µM (active).

`N#CC[C@H](C1CCCC1)n1cc(-c2ncnc3[nH]ccc23)cn1`: the Potency is 16.3 µM (active) and 9.34 µM (active). In the case of `CCOc1cc(N2CCC(O)CC2)ccc1Nc1ncc2c(n1)N(C)c1ccccc1C(=O)N2C`, the Potency was 2.35 µM (active). Same read-out and setting: the figure for `COc1ccc(C2=N[C@H](c3ccc(Cl)cc3)[C@H](c3ccc(Cl)cc3)N2C(=O)N2CCNC(=O)C2)c(OC(C)C)c1` is 18.6 µM (active); for `COc1c(Cl)cc2c([nH]c3cnccc32)c1NC(=O)c1cccnc1C` it is 9.34 µM (active); for `NC(=O)c1ccc(I)c([N+](=O)[O-])c1` it is 18.6 µM (active). Consider `CC(C)c1onc(-c2c(Cl)cccc2Cl)c1COc1ccc(/C=C/c2cccc(C(=O)O)c2)c(Cl)c1`, for which the “activity change, negative = viability loss” value was 0.385% (inactive). For `Cc1n[nH]c(C)c1Cc1sc2c(c1C(=O)N1C[C@H](O)CO1)c(=O)n(C)c(=O)n2CC(C)C`, the Potency entry is “inactive”. On the same count and under the same terms, the figure for `Cc1cnc(Nc2ccc(OCCN3CCCC3)cc2)nc1Nc1cccc(S(=O)(=O)NC(C)(C)C)c1` is 1.83 µM (active) and 2.35 µM (active); for `CN(C)c1ccc(Nc2nc(N)n(C(=O)c3c(F)cccc3F)n2)cc1` it is 1.48 µM (active).

In the case of `CC[C@H](Nc1ncnc2nc[nH]c12)c1nc2cccc(F)c2c(=O)n1-c1ccccc1`, the Potency was 164 nM (active) and 833 nM (active); the activity change, negative = viability loss was -6.84% [at 9.23 µM] (inactive). `O=C(c1cc(Cc2n[nH]c(=O)c3ccccc23)ccc1F)N1CCN(C(=O)C2CC2)CC1`: the Potency is 6.61 µM (active). The same measure, in the same setting: as for `CCn1c(-c2nonc2N)nc2cnc(Oc3cccc(NC(=O)c4ccc(OCCN5CCOCC5)cc4)c3)cc21`, the figure is 3.26 µM (active) and 662 nM (active); as for `COc1ccc2c3n(c(=NC(=O)c4cccnc4)nc2c1OC)CCN3`, 0.166 µM (active). Regarding `Cc1cc(Nc2nc(N[C@@H](C)c3ncc(F)cn3)ncc2Cl)n[nH]1`, the Potency is 2.05 µM (active) and 2.95 µM (active). As for `c1ccc(-c2nn3c(c2-c2ccnc4cc(OCCN5CCOCC5)ccc24)CCC3)nc1`, the Potency was 16.6 µM (active). Turning to `OCCC#Cc1nc(-c2ccc(F)cc2)c(-c2ccncc2)n1CCCc1ccccc1`, the Potency is 16.4 µM (active) and 11.8 µM (active). For `O=C(O)[C@@H](c1ccc(OCc2ccc3ccccc3n2)cc1)C1CCCC1`, the “activity change, negative = viability loss” value was -6.49% (inactive). Regarding `Nc1nc2ccc(OC(F)(F)F)cc2s1`, the Potency was 23.5 µM (active). Regarding `Cc1ccnc(NS(=O)(=O)c2ccc(NC(=O)Nc3ccc(S(=O)(=O)Nc4nccc(C)n4)cc3)cc2)n1`, the “activity change, negative = viability loss” value is 9.62% (inactive). In the case of `O=C(C1CC1)N1CC[C@@H](Cn2c(-c3ccc(-c4ccc5occc5c4)cc3)nc3cnccc32)C1`, the Potency is 18.6 µM (active).

On to `COc1ccccc1[C@H](c1cccc2ccccc12)[C@@](C)(C#N)C(=O)N1CCC(c2cccc(C(F)(F)F)c2)CC1`, for which the compound was classed as inactive.
